Source: PubChem (several laboratories)
Hits are enriched below; roughly 4.6% of the tested compounds scored in any of these assays.
TIM10 inh: TIM10 yeast growth inhibition | inhibition, % at 10 µM | S. cerevisiae TIM10 strain growth, BacTiter-Glo luminescence, 24 h | 330,000 compounds, 1.4% hits;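 active = inhibition of 40% or more at the single tested concentration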;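 note: wild-type TIM10 isogenic control strain grown at permissive 25 °C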
V-ATPase pHluor: regulators of yeast V-ATPase proton transport; response, % at 10 µM; 350,000 compounds, 0.37% hits; AID 504577; S. cerevisiae, pHLuorin cytosolic pH fluorescence; in the data active = response mostly above about 7.3%, no sharp cut-off; inactive = mostly below about 5.4%; note: actives read high
tim10-1 inh: growth inhibitors of tim10-1 mutant yeast; inhibition, % at 20 µM; S. cerevisiae tim10-1 ts strain growth, BacTiter-Glo, 24 h; 330,000 compounds, 2.2% hits;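 active = inhibition of at least 40%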;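 note: mutant grown at 25 °C; 0% = DMSO wells with yeast and 100% = wells holding no yeast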
SKKanGAS inh: inhibitors of SKKanGAS S. pyogenes growth in kanamycin (SK-promoter or general growth effect); 300,000 compounds, 1.3% hits; BacTiter-Glo, 6 h; inhibition, % at 7.5 µM;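 active = mean replicate score, as percent of positive control median, at least 50; inconclusive = mean below 50 but one replicate at or above 50; inactive = mean and every replicate below 50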;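 note: strain carries kanamycin resistance gene driven by streptokinase promoter and grows in 40 µg/ml kanamycin; loss of luminescence reflects streptokinase promoter inhibition or plain growth inhibition; 0% = median of DMSO wells and 100% = positive control at its reference dose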
tim23-1 inh: inhibits growth of tim23-1 mutant yeast | S. cerevisiae tim23-1 growth, BacTiter-Glo luminescence, 24 h | inhibition, % at 20 µM | 330,000 compounds, 1.3% hits | AID 463212;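 active = growth inhibition of the mutant yeast at or above 50%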;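 note: temperature-sensitive mutant grown at 25 °C; plate controls were DMSO-treated mutant yeast for no effect and medium wells lacking yeast for full effect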
PfHsp90 yeast 2: reduces growth (ATP signal) of yeast expressing P. falciparum Hsp90 | S. cerevisiae expressing PfHsp90, BacTiter-Glo ATP, 48 h; yeast lacking PDR1 and PDR3 efflux regulators | AID 504621 | inhibition, % at 9.4 µM | 310,000 compounds, 0.32% hits;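 active = every replicate shows inhibition above about 80%, whatever the replicate mean, limit read from the data; inconclusive = mean inhibition reaches the set limit but some replicate falls short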;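 note: 0% = DMSO neutral controls and 100% = 20 µM radicicol positive controls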
Numbers without * were called inactive; u = inconclusive; x = no result shown.

SMILES | TIM10 inh | V-ATPase pHluor | tim10-1 inh | SKKanGAS inh | tim23-1 inh | PfHsp90 yeast 2
Clc1ccc(CSC(Cn2ccnc2)c2ccc(Cl)cc2Cl)cc1 (stereo unspecified) | -166.6 | 0.7 | -37.4 | x | 5.5 | 90.3*
C[C@]12CCC(=O)C[C@H]1CC[C@@H]1[C@@H]2CC[C@]2(C)[C@@H](O)CC[C@@H]12 | -2.2 | x | 22.4 | x | 22.2 | x
O=c1c2ccccc2nc(-c2ccccc2)n1-c1ccccc1 | 22.1 | 1.6 | 22.9 | 1.3 | 26.9 | 3.8
CCCCCn1c(NC(=O)c2ccco2)c(C(=O)OCC)c2nc3ccccc3nc21 | 29.8 | 10.9* | 34.8 | 11.9 | 32.9 | -9.4
CCOC(=O)c1ccccc1N | 2.2 | 1.5 | -15.6 | x | -9.9 | -0.1
CCOc1cc2c(cc1OCC)-n1cccc1C(c1ccc(C(C)C)cc1)NC2 (stereo unspecified) | 22.7 | -1.4 | 24.2 | 0.8 | 18.2 | 0.9
COC(=O)C1=C(c2ccc(C(C)=O)cc2)C[C@@H]2CC[C@H]1N2C(=O)NCCOc1ccccc1Cl | 16.6 | 4.4 | 17.7 | x | 24.6 | -4.8
CCOc1ccc(N2C(=O)/C(=C/c3ccc(C)o3)C(=O)NC2=S)cc1 | 15.3 | 5.9 | 38.9 | -5.1 | 19.6 | 0.5
OC[C@@H](O)CCl | 0.1 | x | -8.1 | -2.4 | -9.9 | x
CCCC1COC(Cn2cncn2)(c2ccc(Cl)cc2Cl)O1 (stereo unspecified) | -47.4 | -56.4 | -46.2 | 0.1 | -402.1 | 106.6*
Cc1nn(-c2ccccc2)c(Cl)c1C1C(C#N)=C(N)Oc2c1c(=O)oc1ccccc21 (stereo unspecified) | 14.5 | -4.3 | 20.6 | 108.3* | 25.6 | -38.4
O=C(N/N=C/c1c(O)n(CCC2=CCCCC2)c(=O)[nH]c1=O)c1ccccc1 | 5.4 | -1.5 | 11.5 | 62.4* | -4.9 | 1.9
COc1ccc(/C=C2\C(=O)NC(=S)N(C)C2=O)cc1C | -13.0 | 0.5 | 19.8 | -6.7 | 13.6 | -9.3
CC(N)C(=O)NC1C2C(=C(O)CC(O)C2O)C(=O)OC1(C)C(Cl)Cl (stereo unspecified) | x | -3.2 | x | x | x | -2.3
O=C(c1ccccc1)C(CN1CCCC1)c1ccccc1 (stereo unspecified) | x | 0.8 | x | -10.0 | x | 7.6
CCCCCn1c(=O)c(C(=O)Nc2cnccn2)c(O)c2ccccc21 | 22.2 | 0.6 | 7.4 | 80.5* | 34.7 | 10.8
COc1ccc(NC2Oc3cc4c(cc3C(c3cc(OC)c(OC)c(OC)c3)C2C)OCO4)cc1 (stereo unspecified) | x | -10.9 | x | x | x | 20.1
CN(C)CC(C(=O)Cc1ccccc1)c1ccccc1 (stereo unspecified) | x | -0.3 | x | x | x | x
Oc1ccc(O)c2c1C1(Cl)C(Cl)=C(Cl)C2(Cl)C1(Cl)Cl | x | 0.8 | x | x | x | 106.6*
C1CN(P2(N3CC3)=NP(N3CC3)(N3CC3)=NP(N3CC3)(N3CC3)=N2)CCO1 (stereo unspecified) | x | -21.8 | x | x | x | x
CCCCCCCn1c(=O)c(C(=O)Nc2cnccn2)c(O)c2ccccc21 | 7.7 | 0.9 | -25.1 | 59.5* | 33.8 | 29.6
CCCCn1c(=O)c(C(=O)NCc2ccccc2)c(O)c2ccccc21 | -11.2 | 4.0 | -30.3 | 76.5* | 26.4 | -0.1
COc1cc2c(cc1OC)C13CCN4C=C5CCOC6CC(=O)N2C1C6C5CC43 (stereo unspecified) | x | 1.4 | x | x | x | 15.7
Clc1ccc(COC(Cn2ccnc2)c2ccc(Cl)cc2Cl)cc1 (stereo unspecified) | -91.5 | 12.1 | -26.5 | 74.3* | 49.4 | 83.0*
O=C(/C=C/c1c[nH]c2ccccc12)c1c(O)n(CCc2ccccc2)c(=O)[nH]c1=O | -8.4 | 7.8 | -10.0 | 85.3* | 3.9 | -12.2
SMILES | TIM10 inh | V-ATPase pHluor | tim10-1 inh | SKKanGAS inh | tim23-1 inh | PfHsp90 yeast 2
CCCCn1c(=O)c(C(=O)NCc2ccncc2)c(O)c2ccccc21 | 13.3 | 3.3 | 7.6 | 58.3* | 29.2 | 4.9
O=C(c1ccc(-c2ccccc2)cc1)C1CCCN(Cc2ccn[nH]2)C1 (stereo unspecified) | -1.8 | -1.9 | 15.9 | -3.4 | 9.6 | 8.6
Clc1ccc(CO/N=C(\Cn2ccnc2)c2ccc(Cl)cc2Cl)c(Cl)c1 | -72.3 | x | 32.6 | 96.5* | -41.1 | x
CC[C@H](C)/C=C(C)/C=C/C1=CC2=C(Cl)C(=O)[C@@](C)(OC(C)=O)C(=O)C2=CO1 | 10.3 | 1.5 | 26.8 | 5.9 | 37.5 | 105.8*
CCC(C)/C=C(C)/C=C/C1=CC2=C(Cl)C(=O)C(C)(OC(C)=O)C(=O)C2=CO1 (stereo unspecified) | 13.6 | -1.0 | 15.6 | 23.5 | 14.2 | 10.8
N=c1sccn1Cc1ccc(Cl)cc1Cl | 9.4 | 1.4 | 22.6 | 2.9 | -5.2 | -14.4
